Screens from PubChem.
HP1b chromo inh: blocks HP1-beta chromodomain binding to methylated histone tails; P83916; AlphaScreen HP1-beta / biotin-H3K9me3 peptide binding; Potency, µM (top dose mostly 114 µM), for the others: at the top dose activity change, negative = inhibition, usual class: inhibitors; hit rate 0.56% among 390,000; note: nearly all actives have a fitted effect of over 70% in size
Target sequence (P83916 whole entry, looked up): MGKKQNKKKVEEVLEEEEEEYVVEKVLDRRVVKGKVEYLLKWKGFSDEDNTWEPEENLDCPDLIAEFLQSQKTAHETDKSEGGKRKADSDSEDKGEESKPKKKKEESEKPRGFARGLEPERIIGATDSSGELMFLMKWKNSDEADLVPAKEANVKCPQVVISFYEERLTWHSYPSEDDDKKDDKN
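HP1-beta protein (50 nM final) preincubated 30 min at room temperature with biotinylated H3(1-18)K9me3 peptide (50 nM) in PBS pH 7.4, 0.01% Tween-20, then compound added for 30 min. AlphaScreen streptavidin donor/nickel chelate acceptor beads (10 ug/mL final), 30 min dark, luminescence read.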
ALOX12 inh: inhibitors of human 12S-lipoxygenase ALOX12 | P18054 | purified 12hLO, xylenol orange hydroperoxide absorbance | Potency, µM (titrated, usually from 108 µM), for inactives: at the top dose activity change, negative = inhibition, usual class: inhibitors | hit rate 1.1% among 580,000 | AID 1671190; note: % is set by controls: 0 for no effect and ±100 for the full control effect
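Purified human 12hLO at 150 nM in 25 mM Hepes, 0.01% Triton X-100, pH 7.0, preincubated 15 min at room temperature with compound. Reaction started with 40 uM arachidonic acid, 30 min at room temperature. Hydroperoxide measured by Fe-xylenol orange, 573/405 nm absorbance ratio.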
JMJD2A Tudor inh: blocks the human JMJD2A Tudor domain. hit rate 4.4% among 390,000. AlphaScreen JMJD2A-Tudor / H3K4me3 peptide binding. AID 504339. O75164. Potency, µM (series often up to 114 µM), for the others: at the highest dose activity change, negative = inhibition, hits mostly inhibitors; note: % is set by controls: 0 for no effect and ±100 for the full control effect; nearly all actives have a fitted effect of over 50% in size
G9a inh: G9a (human) methyltransferase inhibition. G9a H3K9 monomethylation, AlphaScreen, 2 h. hit rate 8.8% among 350,000. Potency, µM (titrated, usually from 102 µM), without a hit: at the top dose activity, negative = inhibition, most hits filed as inhibitors. AID 504332; note: % is set by controls: 0 for no effect and ±100 for the full control effect; nearly all actives have a fitted effect of over 75% in size
Target sequence (Q96KQ7 913-1193 limits assumed): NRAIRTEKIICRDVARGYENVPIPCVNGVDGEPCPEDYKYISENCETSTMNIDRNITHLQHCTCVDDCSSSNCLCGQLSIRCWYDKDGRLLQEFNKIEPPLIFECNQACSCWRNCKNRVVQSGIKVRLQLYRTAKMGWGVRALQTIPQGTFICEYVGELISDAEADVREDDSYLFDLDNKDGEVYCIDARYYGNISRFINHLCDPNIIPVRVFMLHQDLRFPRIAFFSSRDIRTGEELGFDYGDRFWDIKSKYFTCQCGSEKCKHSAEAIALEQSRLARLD
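Enzyme 20 nM + cpd, 15 min RT; add b-H3K9 pep 500 nM / SAM 20 uM; 2 h RT; anti-H3K9me1 Ab 0.5 ug/mL + SA donor / anti-rabbit acceptor beads 20 ug/mL each, 10 min; AlphaScreen read.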
Sfp PPTase inh: blocks B. subtilis Sfp PPTase activity; Q9F4F7; Biochemical Sfp PPTase activity, qHTS; Potency, µM, inactives show largest response in the series, negative = inhibition, hits mostly inhibitors; hit rate 3.5% among 310,000;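 note: the enzyme is Sfp with the accession as filed and its product quenches rhodamine fluorescence; 0% = enzyme reaction without inhibitor and -100% = no enzyme wells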
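After 15 min at room temperature with compound, 15 nM Sfp received 5 uM rhodamine-CoA plus 12.5 uM BHQ-2-ybbR (50 mM Hepes pH 7.6, 10 mM MgCl2). Rate came from the fluorescence difference over 30 min, ex 525/em 598 nm.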
BAZ2B inh: inhibitors of human BAZ2B bromodomain; AlphaScreen BAZ2B-H3K14Ac peptide displacement; Potency, µM (titrated, usually from 114 µM), inactives show top-dose activity change, negative = inhibition, most hits filed as inhibitors; hit rate 4.4% among 360,000; AID 504333; note: % is set by controls: 0 for no effect and ±100 for the full control effect; nearly all actives have a fitted effect of over 60% in size
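AlphaScreen displacement of biotin-H3(5-23)K14Ac peptide (50 nM final) from BAZ2B (50 nM final) in PBS pH 7.4, 0.01% Tween-20; complex preformed 30 min RT, then compounds (top 110 uM) 30 min RT, beads 20 min dark.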
Numbers without * were called inactive; ? = inconclusive; . = no result given; ! = a repeat was not active; [ ] = another dose, or the depositor's remark. Only some compounds are listed: those with a hit (about 8.7% of all), similar ones and a draw of the others. Calls come from the whole dose curve; as a rule, active = well fitted curve in the direction sought with a large enough effect; inconclusive = small, poorly fitted or top-dose-only effect, or another doubt; inactive = no such curve, though single readings can be large; an effect the other way counts as inactive or inconclusive. Potency is the fitted concentration of half-maximal effect.

SMILES | HP1b chromo inh | ALOX12 inh | JMJD2A Tudor inh | G9a inh | Sfp PPTase inh | BAZ2B inh
O=C(CSc1nc(-c2ccccc2)nc2c1Cc1ccccc1O2)Nc1ccc(C(=O)O)cc1 | 31.6µM* | -5.0% | 10µM* | -4.4% | 79.4µM* | 12.6µM*
CCOc1ccccc1NC1c2ccccc2C(=O)N1Cc1ccco1 (centres undefined) | -7.8% | -9.5% | ? | 44.7µM* | -6.8% | ?
N#CC1=C(N)Oc2ccc3ccccc3c2C1c1cccnc1 (centres undefined) | 30.6% | 9.0% | -18.5% | 44.7µM* | 2.4% | -38.4%
Cc1ccc(-c2nc3c(c(SCC(=O)Nc4cccc(C(=O)O)c4)n2)Cc2cccc(C)c2O3)cc1 | ? | . | 3.16µM* | 10µM* | . | 7.08µM*
CN(CCCN1CCOCC1)C(=O)c1cc(COc2cccc(C(F)(F)F)c2)on1 | 27.8% | 1.8% | -12.5% | . | 1.9% | -3.4%
Cc1ccc(C)c(NC(=O)CCC(=O)N/N=C/c2ccc[nH]2)c1 | 22.2% | 6.2% | -23.9% | . | -16.7% | -30.1%
Cc1ccc(NC(=S)NC(=O)C2CCCCC2)c(Br)c1 | 35.5% | 31.6µM* | 2.1% | . | . | .
O=C(N/N=C/c1ccsc1)c1ccc(-c2ccccc2)cc1 | . | 26.1% | . | . | . | .
COc1cc(C2CC(=O)NC(SCC(=O)Nc3ccccc3C)=C2C#N)ccc1O (centres undefined) | 26.5% | ? | -8.7% | -3.7%[59 µM] | 3.7% | -6.4%
Cc1ccc2[nH]c(CSc3nnc(NC(=O)c4ccccc4C)s3)cc(=O)c2c1 | 23.4%[57 µM] | ? | -20.8% | -44.4%[59 µM] | . | 56.2µM*
NC1(C(=O)O)CCC1 | . | 1.41µM*! | . | . | ? | .
Clc1ccc2c(c1)NC(c1ccncc1)=NC(c1cccs1)=N2 | -5.0% | 4.3% | ? | 28.2µM* | . | ?
Cc1nn(C)c2ncc(NC(=O)CCc3ncc(-c4ccccc4)o3)cc12 | . | -28.2% | . | . | . | .
COc1ccc(C(=O)OCC(=O)N2CCc3ccccc3C2)cc1OC | 24.1% | 5.9% | 0.0% | . | . | .
Cc1ccccc1NC(=O)Cn1c(CCC(=O)O)ccc1-c1cccs1 | 9.7% | -7.1% | -16.9% | -36.0% | -21.0% | ?
COc1ccc(N=Nc2ccc(O)c3ncccc23)cc1 | -18.7% | ? | 22.4µM* | -6.6%[59 µM] | 13.9% | 6.31µM*
CC(=O)C1=C(NC(=O)c2ccc(C(F)(F)F)cc2)C[C@@H]2[C@H]1C2(C)C | 25.8% | -7.7% | -9.2% | -7.7%[59 µM] | 11.0% | -16.8%
Cc1nonc1NC(=O)CSc1nnc(-c2ccoc2C)n1CC(C)C | 45.0% | 3.7% | -5.7% | ? | -21.4% | -28.7%
CCCCN(C(=O)c1cccc(-n2cccc2)c1)c1c(N)n(Cc2ccccc2)c(=O)[nH]c1=O | . | -27.6% | . | 10.7%[0.501 µM] | . | 44.7µM*
NC(=O)NC(=O)Nc1ccccc1Cl | 64.9% | 0.0% | -6.9%[57.1 µM] | 1.4%[2.33 µM] | -0.6% | 3.0%
CCN(CC)Cc1cnc2c(C(=O)Nc3cccc(OC)c3)cnn2c1 | . | 38.7% | . | . | . | .
CCOC(=O)C1=C(C)N=c2s/c(=C\c3ccc(OC(C)=O)c(OCC)c3)c(=O)n2C1/C=C/c1ccccc1 (centres undefined) | 3.1% | -14.3% | 44.7µM* | -1.0%[59 µM] | 44.7µM* | 1.8%
COc1ccc(-c2ocnc2C(=O)Nc2ccc(F)cc2)cc1 | . | -25.2% | . | . | . | .
Cc1ccc(/C=N/Nc2ccc(Cl)nn2)cc1 | 8.6%[57 µM] | -1.1% | -7.2% | 8.8%[12.7 µM] | 2.4% | 0.3%
COc1ccc(N2C(=O)CN=C2Nc2nc(C)cc(C)n2)cc1OC | 1.1% | -24.3% | 79.4µM* | -27.8% | -18.0% | ?
SMILES | HP1b chromo inh | ALOX12 inh | JMJD2A Tudor inh | G9a inh | Sfp PPTase inh | BAZ2B inh
COc1ccc(C(C)NC(=O)c2ccc(Cn3ccn4nc5c(c4c3=O)CCCC5)cc2)cc1OC (centres undefined) | . | 7.2% | . | . | . | .
COc1ccc(CC(=O)N[C@@H]2CN(c3ccccn3)C[C@H]2CN(C)C)cc1OC | . | 30.8% | . | . | . | .
CCc1cc(C(c2ccccc2OC)N2CCN(C)CC2)c(NC(=O)c2ccco2)s1 (centres undefined) | . | 39.8µM* | . | . | . | .
CN(C)c1ccc(CN(Cc2ccco2)C(=O)c2ccco2)cc1 | ? | 2.0% | 31.6µM* | 44.7µM* | -13.2% | ?
O=c1c(CO)cc(CO)cc(CO)c1O | 15.3% | -26.3% | 22.4µM* | . | ? | 10µM*
COc1ccccc1NC(=O)CSc1n[nH]c(-c2ccccn2)n1 | 23.4% | -16.4% | 3.55µM* | 11.9% | -8.1% | 4.47µM*
CCn1cc(S(=O)(=O)N2C[C@@H](Oc3cccnc3)C[C@H]2C(=O)NC)cn1 | . | 2.3% | . | . | . | .
COCCN1C(=O)[C@H]2CN(Cc3cc(OC)ccc3OC)C[C@H]2C1=O | . | 29.4% | . | . | . | .
CCOC(=O)C1(CC)CC(CSc2nc3ccccc3[nH]2)OC1=O (centres undefined) | 14.3% | -9.6% | 89.1µM* | -8.7%[12.7 µM] | -2.3% | ?
Cc1cc(C)c(-c2cc(NC(=O)COC(=O)c3ccc(C#N)cc3)n(-c3ccccc3)n2)cc1C | 28.1% | -20.7% | -11.2% | 31.6µM* | 14.3% | -32.5%
CC1CCC2(CC1)NC(=O)N(NC(=O)CSc1ncnc3ccccc13)C2=O (centres undefined) | . | -6.9% | . | . | . | .
CN(C)C(=O)CNc1n[nH]c(=S)[nH]c1=O | 41.3% | -0.7% | -35.8% | -2.0% | 20µM* | -18.7%
COc1cc2nc(N3CCN(c4cc(C)ccc4C)CC3)nc(N)c2cc1OC | -14.7% | ? | ? | 50.1µM* | 79.4µM* | 50.1µM*
Cn1cccc1Cc1nnc(SCC(=O)Nc2ccccc2F)n1CCc1ccccc1 | -11.1% | 442.4% | ? | 44.7µM* | -11.1% | ?
COc1cc(-n2c(-c3ccccc3)n[nH]c2=S)c(OC)cc1Cl | 32.6% | 28.2µM* | -18.1% | . | ? | ?
CC(C)CCNc1c(-c2cccs2)nc2ccccn12 | 24.2% | -5.3% | -13.9% | 44.7µM* | -3.8% | -30.2%
CCN(C(=O)CSc1nc2ccc([N+](=O)[O-])cc2s1)c1c(N)n(Cc2ccccc2)c(=O)[nH]c1=O | 41.1% | 13.6% | -3.3% | . | . | .
Cc1ccc(S(=O)(=O)c2c(C)nn(-c3ccccc3)c2OC(=O)c2ccccc2F)cc1 | 20.4% | ? | ? | ? | . | -15.5%
Cc1ccc2c(ccc(=S)n2C)c1 | 39.0% | ? | -18.6% | 39.8µM* | -16.0% | ?
Cc1cc(C)c(NC(=O)CCn2cnc3c2c(=O)n(C)c(=O)n3C)c(C)c1 | . | 17.3% | . | . | . | .
COc1ccc(CNC(=S)Nc2ccc(F)c(Cl)c2)cc1 | 36.1% | -18.6% | 12.8% | -5.1% | -27.5% | ?
